Each structure is given as a SMILES string. Among all 89,000 compounds or so, about 10 (0.01%) were called active. Roughly 10% stayed inconclusive and do not appear here. No stated cut-off is given here; in the data, active means activity change below about -37% (passing the limit was not always enough); inconclusive means no clear call, values can overlap the other calls; tested in A549 cells. These entries were drawn from the full list.

A short description of the assay: Vaccinia orthopox stage-specific inhibition, primary screen, cell-based, single point (AID 1053133). The following applies: Vaccinia-infected cells, mCherry/Venus stage reporter fluorescence, stronger effect = lower value, concentration not given here; activity change (Venus): measured here: Venus reporter, other viral stage.
For `O=C(Nc1ccccc1)N1C[C@@H]2[C@H](c3ccccc31)[C@H](CO)N2C(=O)c1ccccn1`, the activity change (Venus) was found to be 5.62% and the activity change (mCherry) was 10.2% (inactive).
As for `Cc1ccc(S(=O)(=O)N(C)C[C@@H]2Oc3ccc(NS(=O)(=O)c4ccc(F)cc4)cc3CC(=O)N([C@@H](C)CO)C[C@H]2C)cc1`, the activity change (Venus) is -2.68% and the activity change (mCherry) was 2.93% (inactive).
In the case of `COc1ccccc1NC(=O)N[C@H]1CC[C@H](CCn2cc(-c3cccnc3)nn2)O[C@@H]1CO`, the activity change (Venus) was 7.22% and the activity change (mCherry) was -4.31% (inactive).
In the same order, the values of `COc1ccc(-c2cn(CC[C@@H]3CC[C@@H](NC(=O)CCN4CCCCC4)[C@@H](CO)O3)nn2)cc1` are 11.2% and 5.57% (inactive).
In the same order, the values of `O=C(Cc1ccccn1)N[C@@H]1CC[C@H](CCn2cc(-c3ccc(F)cc3)nn2)O[C@@H]1CO` are -0.00768% and 11% (inactive).
Take `Cc1ccc(S(=O)(=O)N[C@@H]2CC[C@@H](CCn3cc(C(C)C)nn3)O[C@H]2CO)cc1`: the activity change (Venus) worked out at 2.74% and the activity change (mCherry) was -0.697% (inactive).
In the same order, the values of `COc1ccc2c3c(n(C)c2c1)[C@H](CO)N(C(=O)c1ccc(F)cc1)CC31CCN(C(C)=O)CC1` are 7.75% and 25% (inactive).
In the same order, the values of `COC(=O)C[C@@H]1CC[C@@H]2[C@H](COc3ccc(NC(=O)Nc4cccc(F)c4)cc3C(=O)N2C)O1` are 6.13% and 6.13% (inactive).
In the same order, the values of `CCNC(=O)[C@@H]1[C@@H](CO)[C@@H]2Cn3c(ccc(C4=CCCCC4)c3=O)[C@@H]2N1Cc1ccccc1F` are -3.86% and 2.73% (inactive).
With `O=C(Nc1cc(F)ccc1F)N[C@H]1CC[C@H](CCn2cc(C3CCCC3)nn2)O[C@@H]1CO`, the activity change (Venus) was -13.1% and the activity change (mCherry) is -6.78% (inactive).
In the same order, the values of `C[C@H]1CN([C@@H](C)CO)C(=O)c2cc(C3=CCCC3)cnc2O[C@H]1CN(C)C(=O)Nc1ccc(F)cc1` are 6.92% and 7.38% (inactive).
The matching figures for `C[C@@H]1CN([C@@H](C)CO)C(=O)c2cc(NC(=O)C3CCCCC3)ccc2O[C@@H](C)CCCCO[C@H]1CN(C)C(=O)Nc1ccc2c(c1)OCO2`: 1.19% and 1.01% (inactive).
With `CC(C)NC(=O)N1[C@H](C(=O)N2CCc3ccccc3C2)[C@@H](CO)[C@@H]2Cn3c(cccc3=O)[C@@H]21`, the activity change (Venus) came out at 7.39% and the activity change (mCherry) is 13.3% (inactive).
Regarding `CCN1[C@@H]2Cn3c(ccc(C4=CCCCC4)c3=O)[C@H]1[C@@H](C(=O)N1CCCCC1)[C@@H]2CO`, the activity change (Venus) was -4.76% and the activity change (mCherry) is -0.187% (inactive).
In the same order, the values of `C[C@H]1CN([C@@H](C)CO)C(=O)c2cc(/C=C/c3ccccc3)cnc2O[C@@H]1CN(C)C(=O)NC1CCCCC1` are -19.2% and -26.2% (inactive).
In the same order, the values of `CS(=O)(=O)N1CC(=O)N2[C@@H](CO)[C@@H](c3ccc(C#CCC4CCCC4)cc3)[C@@H]2C1` are -6.84% and -14.6% (inactive).
The matching figures for `COc1ccc(CN2[C@@H](CO)[C@@H]3c4ccccc4N(C(=O)Nc4ccccc4)C[C@@H]32)cc1`: -11.3% and -12.7% (inactive).
As for `CCS(=O)(=O)Nc1ccc2c(c1)C(=O)N(C)[C@H]1CC[C@H](CC(=O)NCc3ccccc3F)O[C@H]1CO2`, the activity change (Venus) amounted to 8.23% and the activity change (mCherry) was -6.34% (inactive).
The matching figures for `O=C(C[C@H]1C=C[C@H](NC(=O)CC2CC2)[C@@H](CO)O1)NCc1ccccc1`: 4.6% and 4.83% (inactive).
The matching figures for `Cc1noc(C)c1NC(=O)N[C@@H]1CC[C@H](CCNC(=O)C2CCC2)O[C@@H]1CO`: 3.06% and -10.7% (inactive).
In the same order, the values of `CO[C@H]1CN(C)C(=O)c2ccc(NC(=O)C3CC3)cc2OC[C@@H](C)N(Cc2ccc(F)cc2)C[C@@H]1C` are -14.9% and -29.4% (inactive).
With `CC(=O)N1[C@@H]2Cn3c(ccc(C4=CCCC4)c3=O)[C@H]1[C@@H](C(=O)NC1CCC1)[C@@H]2CO`, the activity change (Venus) was determined as 2.6% and the activity change (mCherry) is 11.3% (inactive).
With `O=C(Cc1cccnc1)N1CC(=O)N2[C@H](CO)[C@H](c3ccc(C#CC4CCCC4)cc3)[C@@H]2C1`, the activity change (Venus) was -12.7% and the activity change (mCherry) was -12.6% (inactive).
`O=C(N[C@@H]1CC[C@H](CCn2cc(-c3ccccn3)nn2)O[C@@H]1CO)c1ccccc1`: the activity change (Venus) is -0.983% and the activity change (mCherry) is 0.892% (inactive).
As for `O=C(NC[C@H]1CC[C@H]2[C@H](CN2Cc2cccc(Cl)c2)O1)C1CC1`, the activity change (Venus) is 6.08% and the activity change (mCherry) is 4.96% (inactive).
In the same order, the values of `CN(C)C(=O)c1cccc(-c2ccc3c(c2)[C@@H]2[C@@H](CCN2Cc2nccs2)[C@@H](CO)N3)c1` are -3.17% and -14.5% (inactive).
In the same order, the values of `O=C(C[C@@H]1CC[C@@H]2[C@H](COC[C@H](O)CN2Cc2ccc(F)cc2)O1)NCc1ccncn1` are 9.14% and 13.7% (inactive).
Consider `CN1CCN(C(=O)C[C@H]2CC[C@H]3[C@@H](COC[C@H](O)CN3CC3CCCC3)O2)CC1`, for which the activity change (Venus) was -10.7% and the activity change (mCherry) was -14.5% (inactive).
The matching figures for `CCCc1cn(CC[C@@H]2CC[C@@H](NC(=O)CCN3CCCCC3)[C@H](CO)O2)nn1`: 6.3% and 4.68% (inactive).
With `COc1ccc(-c2cn(CC[C@H]3CC[C@@H](NC(=O)CCN4CCCCC4)[C@H](CO)O3)nn2)cc1`, the activity change (Venus) worked out at 12% and the activity change (mCherry) is 0.142% (inactive).
As to `N#C[C@@H]1[C@H](c2ccccc2-c2cccc(F)c2)[C@@H](CO)N1C(=O)CN1CCOCC1`, the activity change (Venus) stood at 4.69% and the activity change (mCherry) was 12.6% (inactive).
The matching figures for `CO[C@H]1CN(C)C(=O)c2ccc(NC(=O)c3ccccc3F)cc2OC[C@H](C)N(C(=O)c2ccccc2F)C[C@H]1C`: 2.58% and -1.92% (inactive).
The matching figures for `Cc1cc(C(=O)Nc2ccc3c(c2)C(=O)N(C)[C@@H]2CC[C@@H](CC(=O)NC4CCCC4)O[C@@H]2CO3)no1`: 8.29% and 8.19% (inactive).
As for `O=C(C[C@@H]1CC[C@@H]2[C@H](COC[C@H](O)CN2C(=O)Nc2cccc(Cl)c2)O1)NCCCN1CCOCC1`, the activity change (Venus) was 5.06% and the activity change (mCherry) is 10% (inactive).
Regarding `CCC(=O)N1CCC2(CC1)CN(S(C)(=O)=O)[C@@H](CO)c1c2c2ccc(OC)cc2n1C`, the activity change (Venus) worked out at 7.75% and the activity change (mCherry) was 14.3% (inactive).
The matching figures for `CC(C)CC#Cc1ccc2c(c1)O[C@H](CN(C)C(=O)Cc1cccnc1)[C@H](C)CN([C@@H](C)CO)S2(=O)=O`: -21.5% and -32.3% (inactive).
On to `O=C(Cc1ccccn1)N[C@H]1CC[C@H](CCn2cc(-c3ccc(F)cc3)nn2)O[C@H]1CO`, for which the activity change (Venus) turned out to be 1.48% and the activity change (mCherry) was 5.56% (inactive).
In the same order, the values of `NCC[C@@H]1CC[C@@H](NC(=O)C2CCCC2)[C@H](CO)O1` are 0.29% and -7.04% (inactive).

The record behind these values is PubChem BioAssay AID1053133 (Broad Institute, 2014).
